Results taken from PubChem BioAssay (Tox21).
Results filed as inconclusive are left out. Calls of active or inactive are those of the source. Unless noted, calls follow the shape of the full dose curve.

Legend:
[1] = qHTS assay to identify small molecule agonists of the sonic hedgehog signaling (Shh) pathway (AID 1259368);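 also: NIH/3T3-derived 3T3Gli1-Luc cells carrying a stable Gli1-driven firefly luciferase reporter; series mostly up to about 92 µM; nearly all actives have a fitted effect of over 15% in size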
Method in brief: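 Read-out: firefly luciferase luminescence from a Gli1 response element reporter stably integrated in NIH/3T3-derived 3T3Gli1-Luc cells, measured 30 min at room temperature after reagent addition. Compound exposure lasted 24 hr at 37 C, 5% CO2.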

[2] = qHTS assay to identify small molecule antagonists of the sonic hedgehog signaling (Shh) pathway (AID 1259369); also: nearly all actives have a fitted effect of over 45% in size
Method in brief: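 Luminescence readout: firefly Luc under Gli1 response element in 3T3Gli1-Luc cells (NIH/3T3 clone). Antagonist mode, stimulation by conditioned medium; compound exposure 24hr at 37 C, 5% CO2.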

[3] = qHTS assay to identify small molecule agonists of the androgen receptor (AR) signaling pathway in the presence of an antagonist - cell viability counter screen (AID 1259379; active = well fitted curve in the direction sought with a large enough effect in the repeat runs; an effect the other way counts as inactive or inconclusive;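 also: MDA-kb2 human breast cancer cells carrying an MMTV luciferase reporter; series mostly up to about 92 µM; nearly all actives have a fitted effect of over 25% in size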)
Method in brief: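 Viability counter screen: CellTiter-Fluor fluorescence, measured in the same wells as the luciferase read-out. MDA-kb2 cells, 3,000/well, with nilutamide at 3.0uM final and compounds at 15 concentrations, 16 hr at 37C, 0% CO2.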

[4] = qHTS assay to identify small molecule agonists of the estrogen receptor beta (ER-beta) signaling pathway - cell viability counter screen (AID 1259380; active = well fitted curve in the direction sought with a large enough effect in the repeat runs; an effect the other way counts as inactive or inconclusive; also: nearly all actives have a fitted effect of over 30% in size; also: potency is read from the fitted curve at half-maximal effect)
Method in brief: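 Luminescence read-out (CellTiter-Glo, 30 min, room temp) taken in the same wells as the beta-lactamase reporter assay; ER-beta-UAS-bla HEK293T cells exposed to DMSO-dissolved compounds for 16 hr at 37C in 2% charcoal-stripped FBS medium.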

[5] = qHTS assay to identify small molecule antagonists of the estrogen receptor beta (ER-beta) signaling pathway - cell viability counter screen (AID 1259382; active = well fitted curve in the direction sought with a large enough effect in the repeat runs; an effect the other way counts as inactive or inconclusive; also: series mostly up to about 92 µM; nearly all actives have a fitted effect of over 55% in size)
Method in brief: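 Luminescent ATP read-out (CellTiter-Glo, 30 min, RT) taken in the same wells as the bla reporter assay. HEK293T ER-beta-UAS-bla cells in 2% charcoal-stripped FBS were exposed to compounds with 1nM E2 for 16 hr at 37C.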

[6] = qHTS assay to identify small molecule agonists or antagonists of the thyroid stimulating hormone receptor (TSHR) signaling pathway - wild type cell line counter screen (AID 1259384)
Method in brief: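 Wild-type Hek293 cells, 800/well, 18 h at 37C, then compound with Ro20-1724 for 30 min RT. cAMP by HTRF (cAMP-d2/anti-cAMP cryptate), 1 h RT, fluorescence read. 15 concentrations, triplicates.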

[7] = biological target: Androgen receptor (Homo sapiens) (UniProt P10275); assay: qHTS assay to identify small molecule agonists of the androgen receptor (AR) signaling pathway in the presence of an antagonist (AID 1259381); also: nearly all actives have a fitted effect of over 15% in size
Method in brief: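 Luciferase read-out (ONE-Glo, 30min room temperature) in MDA-kb2 MMTV-reporter cells; agonist mode run in presence of AR antagonist nilutamide, 3.0uM final. Compounds tested as 15-point series, 16hr exposure at 37C, 0% CO2.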

[8] = biological target: Estrogen receptor (Homo sapiens) (UniProt P03372); assay: qHTS assay to identify small molecule agonists of the estrogen receptor alpha (ER-alpha) signaling pathway in the presence of an antagonist (AID 1259383); also: top concentration of the series differs between compounds; nearly all actives have a fitted effect of over 15% in size
Method in brief: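 Luciferase luminescence (ONE-Glo, 30min at room temperature) measured in VM7Luc4E2 cells after 22hr compound exposure at 15 concentrations, with 10.0nM ICI-182,780 final present; cells express endogenous ER-alpha and carry four EREs upstream of luciferase.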

[9] = biological target: Estrogen receptor beta (Homo sapiens) (UniProt Q92731); assay: qHTS assay to identify small molecule agonists of the estrogen receptor beta (ER-beta) signaling pathway (AID 1259377; active = well fitted activation curve with a large enough effect in the signal ratio in the repeat runs, not every such curve was filed as active; the % refers to the signal ratio)
Method in brief: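 Read-out: beta-lactamase FRET fluorescence. Cell line: ER-beta-UAS-bla HEK293T in 2% charcoal-stripped FBS. Exposure: 16 hr at 37C. Substrate step: 2 h at room temperature.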

[10] = biological target: Estrogen receptor beta (Homo sapiens) (UniProt Q92731); assay: qHTS assay to identify small molecule antagonists of the estrogen receptor beta (ER-beta) signaling pathway (AID 1259378; active = well fitted inhibition curve with a large enough effect in the signal ratio in the repeat runs, not every such curve was filed as active; the % refers to the signal ratio)
Method in brief: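 ER-beta-UAS-bla HEK293T cells in 2% charcoal-stripped FBS medium treated with compound plus 1nM final 17-beta-estradiol for 16 hr at 37C. Beta-lactamase reporter read by FRET substrate fluorescence after 2 hours at room temperature.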

Measured: Potency

Chain of Androgen receptor (Homo sapiens) (P10275 whole entry, looked up): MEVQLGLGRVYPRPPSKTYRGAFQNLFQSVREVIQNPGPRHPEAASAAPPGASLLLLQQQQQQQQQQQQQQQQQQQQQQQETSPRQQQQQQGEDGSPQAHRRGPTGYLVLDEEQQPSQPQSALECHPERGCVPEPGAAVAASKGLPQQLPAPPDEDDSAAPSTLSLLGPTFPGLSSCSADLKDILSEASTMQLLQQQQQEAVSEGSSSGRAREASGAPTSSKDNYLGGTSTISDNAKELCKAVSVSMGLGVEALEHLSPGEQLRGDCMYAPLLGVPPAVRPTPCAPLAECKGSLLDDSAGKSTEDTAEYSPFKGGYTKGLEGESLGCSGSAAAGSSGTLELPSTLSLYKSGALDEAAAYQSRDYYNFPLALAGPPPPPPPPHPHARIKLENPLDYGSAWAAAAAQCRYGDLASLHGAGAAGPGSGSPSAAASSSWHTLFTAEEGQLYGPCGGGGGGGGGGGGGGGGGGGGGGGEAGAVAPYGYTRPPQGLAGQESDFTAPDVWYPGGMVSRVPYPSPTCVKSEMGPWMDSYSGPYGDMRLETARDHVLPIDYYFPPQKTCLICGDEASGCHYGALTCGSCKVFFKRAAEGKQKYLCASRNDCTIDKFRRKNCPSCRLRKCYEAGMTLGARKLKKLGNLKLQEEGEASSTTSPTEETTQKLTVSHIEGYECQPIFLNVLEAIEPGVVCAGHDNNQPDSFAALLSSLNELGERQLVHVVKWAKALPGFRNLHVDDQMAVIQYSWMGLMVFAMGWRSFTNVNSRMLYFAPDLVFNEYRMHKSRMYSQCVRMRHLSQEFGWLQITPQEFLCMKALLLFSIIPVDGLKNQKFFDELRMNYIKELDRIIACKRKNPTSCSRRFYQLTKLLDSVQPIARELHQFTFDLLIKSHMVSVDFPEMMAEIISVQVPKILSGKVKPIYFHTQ
Chain of Estrogen receptor (Homo sapiens) (P03372 whole entry, looked up): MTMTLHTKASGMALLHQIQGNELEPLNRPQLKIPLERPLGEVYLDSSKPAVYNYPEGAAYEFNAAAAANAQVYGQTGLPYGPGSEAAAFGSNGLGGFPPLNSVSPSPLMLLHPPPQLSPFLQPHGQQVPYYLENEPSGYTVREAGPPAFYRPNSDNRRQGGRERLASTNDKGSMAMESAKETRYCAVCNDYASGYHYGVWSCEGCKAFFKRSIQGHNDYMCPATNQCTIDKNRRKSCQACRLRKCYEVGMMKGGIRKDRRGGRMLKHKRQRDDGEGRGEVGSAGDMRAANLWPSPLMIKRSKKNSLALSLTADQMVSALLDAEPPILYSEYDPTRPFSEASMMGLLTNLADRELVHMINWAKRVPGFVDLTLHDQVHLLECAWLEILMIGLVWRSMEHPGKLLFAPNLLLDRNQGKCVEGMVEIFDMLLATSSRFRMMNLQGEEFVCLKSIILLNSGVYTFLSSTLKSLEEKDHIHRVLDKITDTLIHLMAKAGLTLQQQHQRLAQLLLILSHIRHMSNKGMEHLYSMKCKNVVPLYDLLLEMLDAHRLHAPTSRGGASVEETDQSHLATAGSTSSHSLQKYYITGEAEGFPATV
Chain of Estrogen receptor beta (Homo sapiens) (Q92731 whole entry, looked up): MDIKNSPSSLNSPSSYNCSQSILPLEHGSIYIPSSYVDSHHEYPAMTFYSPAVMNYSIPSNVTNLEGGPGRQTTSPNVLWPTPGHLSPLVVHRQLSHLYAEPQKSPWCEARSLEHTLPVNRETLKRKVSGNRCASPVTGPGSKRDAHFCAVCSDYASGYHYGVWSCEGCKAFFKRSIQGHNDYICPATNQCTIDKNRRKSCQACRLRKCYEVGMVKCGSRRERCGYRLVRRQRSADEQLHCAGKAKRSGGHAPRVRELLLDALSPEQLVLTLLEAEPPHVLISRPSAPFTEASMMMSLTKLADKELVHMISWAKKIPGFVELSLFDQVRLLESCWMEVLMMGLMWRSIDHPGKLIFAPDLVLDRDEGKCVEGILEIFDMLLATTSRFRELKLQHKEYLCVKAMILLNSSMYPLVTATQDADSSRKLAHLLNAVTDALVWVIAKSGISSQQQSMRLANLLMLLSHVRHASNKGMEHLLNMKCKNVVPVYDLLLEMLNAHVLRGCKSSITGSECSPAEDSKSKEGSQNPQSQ

Cc1cc(C)cc(OCC2CNC(=O)O2)c1 (stereo unspecified)
inactive: [1] | [2] | [3] | [4] | [5] | [6]

C=C(C)C(=O)OCCC(C)OC(=O)C(=C)C (stereo unspecified)
inactive: [1] | [2] | [4] | [6]

C=CC(=O)OCCCCCC
inactive: [1] | [2] | [4] | [6]

CCN1CCCC1CNC(=O)c1cc(S(N)(=O)=O)ccc1OC (stereo unspecified)
inactive: [1] | [2] | [3] | [7] | [6]

CCCCC1CCCCC(=O)O1 (stereo unspecified)
inactive: [1] | [2] | [3] | [5] | [6]

CC(C)=CCC/C(C)=C/C(=O)O
inactive: [1] | [2] | [4] | [5] | [8]

COC(C(=O)O)c1ccccc1 (stereo unspecified)
inactive: [1] | [2] | [3] | [6]

CCO[Si](CCCN=C=O)(OCC)OCC
inactive: [1] | [2] | [4] | [8] | [6]

CC(C)c1ccc2oc3nc(N)c(C(=O)O)cc3c(=O)c2c1
inactive: [1] | [2] | [3] | [8]
active: [4] 23.7 µM

C=CCSCC1Nc2cc(Cl)c(S(N)(=O)=O)cc2S(=O)(=O)N1 (stereo unspecified)
inactive: [1] | [2] | [3] | [4] | [5] | [6]

CCCC(C)C(=O)O (stereo unspecified)
inactive: [1] | [2] | [3] | [8] | [6]

COC(=O)CCCCCCCCC(=O)OC
inactive: [1] | [2] | [3] | [5] | [6]

CO[Si](CCCNCCC[Si](OC)(OC)OC)(OC)OC
inactive: [1] | [2] | [4] | [5] | [8] | [6]

Cc1ccc(Nc2ccc(O)c3c2C(=O)c2ccccc2C3=O)cc1
inactive: [1] | [2] | [4] | [5] | [8]

Nc1ccc2cc(S(=O)(=O)O)ccc2c1
not listed: [7] | [9] | [10]
inactive: all other assays above

Cc1c(F)cc2c(=O)c(C(=O)O)cn3c2c1CCC3C (stereo unspecified)
inactive: [1] | [2] | [4] | [7] | [8] | [6]

CCCCCCOC(=O)c1ccccc1O
not listed: [4] | [9] | [10]
inactive: all other assays above

COc1cc(O)cc(O)c1
inactive: [1] | [2] | [4] | [5] | [8] | [6]

C#CC(O)CCCCC (stereo unspecified)
inactive: [1] | [2] | [3] | [4] | [5] | [6]

CCOC(=O)[C@H](CCc1ccccc1)N[C@@H](C)C(=O)N1CCC[C@H]1C(=O)O
inactive: [1] | [2] | [3] | [5] | [6]

CC(C)CCCC(C)CCCC(C)CCCCC(C)CCCC(C)CCCC(C)C (stereo unspecified)
inactive: [1] | [2] | [3] | [4] | [5] | [6]

NC(=O)CCCCC1CCSS1 (stereo unspecified)
inactive: [1] | [2] | [3] | [4] | [8] | [6]

CC(C)=CC(=O)O
inactive: [1] | [2] | [3] | [5] | [8] | [6]

NS(=O)(=O)c1cc2c(cc1Cl)NC(CSCc1ccccc1)=NS2(=O)=O
inactive: [1] | [2] | [3] | [4] | [6]

CCCCCCCCCCC1CO1 (stereo unspecified)
inactive: [1] | [2] | [3] | [5] | [6]

OC/C=C/c1ccccc1
inactive: [1] | [2] | [3] | [5]

NC(=O)c1ncn([C@@H]2O[C@H](CO)[C@@H](O)[C@H]2O)c1N
inactive: [1] | [2] | [4] | [5] | [6]

CC1(C)OC(=O)Nc2ccc(Br)cc21
not listed: [4] | [9] | [10]
inactive: all other assays above

NCCNC(=O)c1ccc(Cl)cn1
inactive: [1] | [2] | [3] | [4] | [8] | [6]

N[C@@H](CS)C(=O)O
inactive: [1] | [2] | [3] | [4] | [5] | [6]

CCC(=O)c1cccc(Cl)c1
inactive: [1] | [2] | [3] | [4] | [6]

C=C(C)[C@@H]1CCC2=CC(=O)C[C@@H](C)[C@]2(C)C1
inactive: [1] | [3] | [4] | [5] | [8] | [6]

CC(=O)O[C@H](CC(=O)[O-])C[N+](C)(C)C
inactive: [1] | [3] | [4] | [5] | [8] | [6]

O=C1C(CCS(=O)c2ccccc2)C(=O)N(c2ccccc2)N1c1ccccc1 (stereo unspecified)
inactive: [1] | [2] | [5]

CCCCc1ccc(N)cc1
not listed: [2] | [7]
inactive: all other assays above
